From PubChem BioAssay AID1259313 (Sanford-Burnham Center for Chemical Genomics, 2017)
About 8,500 (2.5%) of roughly 340,000 compounds were called active. Only a selection was taken, and actives are over-represented in it overall. Unmarked numbers belong to inactive results.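 The calls were made as follows: active = melting temperature shift of at least 10% of the positive control shift, at one fixed dose; inactive = the rest.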

test system: Glutamate receptor ionotropic, NMDA 3A (GRIN3A) ligand-binding domain; test: NR3A LBD thermal stabilization by compounds – biophysical, differential scanning fluorimetry, uHTS, primary screen (AID 1259313); conditions: at 25 µM, active compounds read high, 0% = protein alone, 100% = glycine-bound protein

Row | SMILES | Tm shift relative to glycine control
1 | O=C(OCC(=O)N1CCc2ccccc21)c1ccc([N+](=O)[O-])cc1 | 1%
2 | O=C(Cc1ccc(Cl)c(Cl)c1)Nc1ccc(SC(F)F)cc1 | 25.9% (active)
3 | Cn1cccc1C1(C(F)(F)F)NCCNC1=O (stereo not drawn) | -0.65%
4 | Cc1cccc(NC(=S)NC23CN4CN(CN(C4)C2)C3)c1 | -2.24%
5 | Cc1cc(C)c2c(-n3cccc3)c(NC(=O)OCc3ccccc3)sc2n1 | 0.08%
6 | O=C(NCCOc1ccccc1F)Nc1ccc(Br)cc1 | 16.4% (active)
7 | O=C(Nc1ccccc1Cl)Nc1cccc2cccnc12 | 39.4% (active)
8 | CCOC(=O)C1CCN(C(=O)CN2C(=O)NC(C)(c3ccc4cc(OC)ccc4c3)C2=O)CC1 (stereo not drawn) | 0.17%
9 | Cc1ccc(CNC(=O)CSc2nnc3c(n2)[nH]c2ccc(F)cc23)cc1 | 2.6%
10 | O=C(Cn1cc(C(=O)c2cccs2)c2ccccc21)NCc1cccs1 | -6.3%
11 | CCN1C(=O)C(=O)N(CC(=O)Nc2cc(C)ccc2C)C1=O | 1.68%
12 | COc1ccc(/C=C/c2nnc(NC(=O)C(C)C)s2)cc1 | 6.05%
13 | Cn1c(=O)c2ccccc2n(CC(=O)Nc2ccc3c(c2)OCCO3)c1=O | -1.03%
14 | Cc1ccc(NC(=O)Cn2c(=O)n(CCC(=O)NC3CCN(Cc4ccccc4)CC3)c(=O)c3ccccc32)cc1 | 0.79%
15 | CC(C)Oc1ccc(/C=C(\NC(=O)/C=C/c2ccco2)C(=O)NCCc2nc3ccccc3[nH]2)cc1 | -0.09%
16 | Cc1ccc2cccc(OCCCOc3ccccc3CO)c2n1 | -1.42%
17 | Cc1ccc(S(=O)(=O)N(C)CC(=O)NCCc2c[nH]c3ccccc23)cc1 | 1.04%
18 | COc1ccc(OC)c(-c2csc(-c3cccs3)n2)c1 | 2.35%
19 | C(=N\Nc1ccc2ccccc2n1)/c1ccc2c(c1)OCO2 | -7.73%
20 | Cc1ccc(-c2nn(-c3ccccc3)cc2/C=C2\SC(=S)N(CCCCCC(=O)O)C2=O)o1 | -394%

Row | SMILES | Tm shift relative to glycine control
21 | CCOc1ccc(N/C=C/C(=O)c2ccccc2)cc1 | -12.3%
22 | COc1ccc(C(=O)Nc2cc(C)ccc2NC(=O)COc2ccccc2)cc1 | -0.91%
23 | CC1=C(C(=O)Nc2ccccc2)C(c2cccs2)C(C#N)=C(SCC#N)N1 (stereo not drawn) | -11.3%
24 | N#Cc1cc([N+](=O)[O-])ccc1NC(=O)COC(=O)c1cnccn1 | 0.45%
25 | CCOC(=O)c1nc(N)sc1C(=O)OCC | 17.7% (active)
26 | CCOC(=O)CCCCCC(=O)Nc1ccc2c(c1)CC(=O)N([C@@H](C)CO)C[C@H](C)[C@@H](CN(C)Cc1ccccc1)O2 | 0.56%
27 | CN(C)S(=O)(=O)Oc1ccccc1C(=O)Nc1ccccc1Cl | -0.92%
28 | CSc1ccccc1-c1nnc(-c2ccc(Cl)cc2)o1 | 0.54%
29 | CCc1ccc(Nc2n[n+](-c3ccccc3)c(-c3cccc(Cl)c3Cl)s2)cc1 | 16% (active)
30 | COc1ccccc1C(=O)NC(=O)COC(=O)C1CC1 | -1.81%
31 | Nc1ccc(Cl)c(S(=O)(=O)Nc2ccccc2Cl)c1 | -2.25%
32 | OCC1(Cc2ccccc2C(F)(F)F)CCN(Cc2ccncc2)CC1 | -1.43%
33 | Cc1ccc(NC(=O)c2cccs2)cc1S(=O)(=O)N(C)C | -5.63%
34 | Cc1ccc(N(CC(=O)Nc2cc(C)cc(C)c2)S(=O)(=O)c2cccc3nonc23)cc1 | -1.49%
35 | Cc1noc(C)c1S(=O)(=O)N(C)Cc1ccccc1 | -2.24%
36 | Cc1cc(NS(=O)(=O)c2ccc(NC(=O)C(C)Oc3cccc(C)c3C)cc2)nc(C)n1 (stereo not drawn) | 3.5%
37 | Cc1cc(NC(=O)c2cc3ccccc3o2)no1 | 2.81%
38 | Cc1cc(C)cc(NS(=O)(=O)Cc2ccccc2)c1 | 1.07%
39 | CCOc1ccc(NC(=O)CSc2nncn2C)cc1 | -0.09%
40 | COC(=O)c1c(NC(C)=O)sc(C(=O)Nc2ccccc2OC)c1C | -3.42%

Row | SMILES | Tm shift relative to glycine control
41 | Nc1nc(C23CC4CC(CC(C4)C2)C3)cs1 | -1.42%
42 | O=C(CSc1nc(O)c(Cc2ccccc2)c(=O)[nH]1)Nc1nc2c(s1)CCCC2 | 0.31%
43 | O=C(Cn1c(-c2cscn2)nc2ccccc21)Nc1ccc(Cl)cc1 | -2.29%
44 | O=C(N/N=C/c1ccccn1)c1ccc(S(=O)(=O)N2CCCCCC2)cc1 | -1.75%
45 | COc1ccc(NC(=O)Nc2cccc3cccnc23)cc1 | 12.4% (active)
46 | O=C(N/N=C/c1ccc(OCc2ccccc2)cc1)c1ccc(O)cc1 | 28.3% (active)
47 | O=C(OC1CCCCC1=O)c1cccc(S(=O)(=O)NCc2ccccc2)c1 (stereo not drawn) | -0.25%
48 | COc1ccc(Br)cc1/C=N/Nc1ccc(S(=O)(=O)Nc2ccccc2C(=O)O)cc1[N+](=O)[O-] | 503% (active)
49 | COCCCNC(=S)N(Cc1ccccc1)Cc1ccc(F)cc1 | 0.84%
50 | COc1ccc(S(=O)(=O)N(C)C[C@H]2Oc3c(NC(=O)Nc4ccc5c(c4)OCO5)cccc3C(=O)N([C@H](C)CO)C[C@@H]2C)cc1 | -34%
51 | CNS(=O)(=O)c1ccc(NC(=O)Nc2ccc3c(c2)OCO3)cc1 | 11.2% (active)
52 | O=[N+]([O-])c1cccc(C=NN=Cc2ccccc2O)c1 | -1.4%
53 | COc1ccc(NC(=S)N2CCc3cc(OC)c(OC)cc3C2)cc1 | -0.36%
54 | CCOC(=O)c1ccc(-n2c(CCC(=O)O)ccc2-c2ccccc2)cc1 | 0.18%
55 | C#CCOCCOCCOCCNc1nc(N2CCN(C(=O)Cn3cc(CCO)nn3)CC2)nc(N2CCN(C(=O)Cn3cc(CCCN=C(N)N)nn3)CC2)n1 | 0%
56 | Cc1ccc(-c2cn(S(=O)(=O)c3cccc([N+](=O)[O-])c3)nc2N)cc1 | 23.9% (active)
57 | Cc1ccc(-c2nn(-c3ccccc3)cc2C(=O)NC2CCC(O)CC2)cc1 (stereo not drawn) | -1.68%
58 | N#Cc1ccccc1S(=O)(=O)N1CCN(Cc2c(O)ccc3ccccc23)CC1 | -5.71%
